Results from the supplement of paper PMC6607015.
Structures can show the parent of a compound that is named as a salt.

Legend:
Details in all cases: compound concentration in added solution (µM; 5 µl added to 20 µl cells): 10; 18 h
A431 [1] = test: LBPA endosome anti-LBPA integrated intensity (sum per cell), Z-score; higher = more LBPA staining
Outline: (§1)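 Per-cell integrated LBPA or filipin intensity, whole-cell or within LBPA endosomes, is expressed as Z-scores normalised in AcuityXpress. HeLa MZ or A431 cells, 3,500 per well in 20 µl, sat on 5 µl of 10 µM compound solution in duplicate 384-well imaging plates for 18 h. They were then fixed in 4% PFA, stained, imaged in four 20× fields per well and segmented using MetaXpress.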

HeLa MZ [2] = test: as above
Outline: as §1

A431 [3] = test: whole-cell filipin (free cholesterol) integrated intensity, Z-score; higher = more cholesterol staining
Outline: as §1

HeLa MZ [4] = test: as above
Outline: as §1

A431 [5] = test: filipin (cholesterol) integrated intensity within LBPA endosomes, Z-score; higher = more cholesterol in LBPA endosomes
Outline: as §1

HeLa MZ [6] = test: as above
Outline: as §1

Row | Compound | LBPA endosome anti-LBPA integrated intensity (z-score) (A431 [1]) | LBPA endosome anti-LBPA integrated intensity (z-score) (HeLa MZ [2]) | whole-cell filipin (z-score) (A431 [3]) | whole-cell filipin (z-score) (HeLa MZ [4]) | filipin (z-score) (A431 [5]) | filipin (z-score) (HeLa MZ [6])
1 | CCCCCC[C@H]1C(=O)O[C@H](C)[C@H](NC(=O)c2cccc(NC=O)c2O)C(=O)O[C@@H](C)[C@@H]1OC(=O)CC(C)C [Antimycin A] | -0.868 | -0.65 | -0.217 | -0.804 | -0.854 | -0.994
2 | CC(C)N(CCC(C(N)=O)(c1ccccc1)c1ccccn1)C(C)C (stereo not drawn) [Disopyramide] | -0.423 | 0.142 | -0.822 | -0.537 | -0.461 | -0.294
3 | O=c1c2ccccc2[se]n1-c1ccccc1 [Ebselen] | -0.435 | -0.608 | -0.31 | -0.0059 | -0.372 | -0.243
4 | COc1ccc(OC)c(C(O)C(C)N)c1 (stereo not drawn) [Methoxamine hydrochloride] | -0.442 | 0.415 | -0.614 | -0.834 | -0.515 | -0.513
5 | Fc1ccc(C(OCCN2CCN(CCCc3ccccc3)CC2)c2ccc(F)cc2)cc1 | 3.21 | – | 1.65 | – | 2.65 | –
6 | Cc1cc(C(C#N)c2ccc(Cl)cc2)c(Cl)cc1NC(=O)c1cc(I)cc(I)c1O (stereo not drawn) [Closantel] | -0.54 | -1 | -0.93 | -0.632 | -0.512 | -0.663
7 | CC(CCc1ccccc1)NC(C)C(O)c1ccc(O)cc1 (stereo not drawn) [Nylidrin] | 0.233 | 1.33 | 0.218 | -0.109 | -0.121 | 0.184
8 | CC(=O)NC1CCSC1=O (racemic) [N-Acetyl-DL-homocysteine Thiolactone] | -0.475 | -0.898 | -0.462 | -0.0159 | -0.405 | -0.461
9 | CC[C@@]1([C@@H]2O[C@@H]([C@H]3O[C@@](O)(CO)[C@H](C)C[C@@H]3C)C[C@@H]2C)CC[C@H]([C@]2(C)CC[C@]3(C[C@H](O)[C@@H](C)[C@@H]([C@@H](C)[C@@H](OC)[C@H](C)C(=O)O)O3)O2)O1 [Monensin sodium salt] | – | -0.505 | – | -1.99 | – | 0.206
10 | NCCC(O)C(=O)NC1CC(N)C(OC2OC(CN)C(O)[C@H](O)[C@@H]2N)[C@H](OC2O[C@H](CO)[C@@H](O)[C@@H]2O)[C@@H]1O (stereo partly drawn) [Butirosin disulfate salt] | -0.571 | -0.99 | -0.257 | 0.609 | -0.399 | -0.239
11 | CC1OC(OC2/C=C/C=C/C=C/C=C/CC/C=C/C=C/[C@H](C)[C@@H](O)[C@@H](C)[C@H](C)OC(=O)CC(O)CC(O)CC(O)CCC(O)C(O)C[C@]3(O)CC(O)C(C(=O)O)C(C2)O3)C(O)C(N)C1O (stereo partly drawn) [Nystatine] | -0.00963 | 0.129 | 0.146 | 0.0497 | -0.136 | -0.223
12 | O[C@@H]1CCCC[C@H]1N1CCC(c2ccccc2)CC1 [L(-)-vesamicol hydrochloride] | -0.173 | 1.21 | 0.21 | 0.285 | -0.268 | -0.0101
13 | C=C(C)[C@@H]1[C@H]2OC(=O)[C@@H]1[C@]1(O)C[C@H]3O[C@]34C(=O)O[C@H]2[C@]14C [Picrotoxinin] | -0.582 | -0.88 | -0.718 | -0.469 | -0.448 | -0.32
14 | COc1ccc(CCN2CCC(Nc3nc4ccccc4n3Cc3ccc(F)cc3)CC2)cc1 [Astemizole] | – | -0.627 | – | -1.11 | – | 2.12
15 | COP(=O)(OC)C(O)C(Cl)(Cl)Cl (stereo not drawn) [Trichlorfon] | -0.479 | -0.711 | -1.16 | -1.48 | -0.56 | -0.592
16 | CC(Cc1ccccc1)NCCC(c1ccccc1)c1ccccc1 (stereo not drawn) [Prenylamine lactate] | – | 1.19 | – | 1.27 | – | 2.44
17 | NCC(CC(=O)O)c1ccc(Cl)cc1 (racemic) [Baclofen (R,S)] | -0.529 | -1.07 | -1.03 | -0.783 | -0.513 | -0.613
18 | O=P1(NCCCl)OCCCN1CCCl (stereo not drawn) [Ifosfamide] | -0.43 | -0.294 | 0.0112 | -0.489 | -0.396 | -0.611
19 | CN1CCC2(C)c3cc(O)ccc3N(C)C12 (single isomer, unassigned; (-)) [(-)-Eseroline fumarate salt] | -0.298 | 0.682 | 0.444 | -0.261 | -0.415 | -0.33
20 | C[N+]1(C)[C@@H]2CC[C@H]1C[C@@H](OC(=O)C(CO)c1ccccc1)C2 (stereo partly drawn) [Methylatropine nitrate] | -0.382 | 0.224 | -0.241 | 0.542 | -0.375 | -0.173
